USP2a block – USP2a (human) protease inhibition. 0.01% of 330,000 active. O75604. USP2 core, Ub-CHOP2 coupled fluorogenic reporter, 485/531. Potency, µM (doses to about 38.3 µM), inactives show at the highest dose activity change, negative = inhibition, actives largely listed as inhibitors;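 note: potency is the fitted concentration of half-maximal effect; plate controls were DMSO wells for no effect and full inhibition by NEM control for full effect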
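Deubiquitinase activity read as fluorescence (485/531 nm) after Ub-CHOP2 cleavage activates the enterokinase reporter on its substrate; USP2 core 10nM, Ub-CHOP2 and substrate 25nM each, 30min compound preincubation then 60min RT; data normalized to NEM, curves fitted.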
PI4K2A inh – PI4K2A (human) kinase inhibition | 0.13% of 420,000 active | purified PI4K2A, ADP-Glo luminescence, 1 h; hits give low values | activity change, negative = inhibition, % at 76.9 µM | Q9BTU6 | AID 1346378; in the data active = activity change below about -50%; inconclusive = mostly about -30% to -49%;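 note: -100% = wells without enzyme as full effect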
Target sequence (Q9BTU6 whole entry, looked up): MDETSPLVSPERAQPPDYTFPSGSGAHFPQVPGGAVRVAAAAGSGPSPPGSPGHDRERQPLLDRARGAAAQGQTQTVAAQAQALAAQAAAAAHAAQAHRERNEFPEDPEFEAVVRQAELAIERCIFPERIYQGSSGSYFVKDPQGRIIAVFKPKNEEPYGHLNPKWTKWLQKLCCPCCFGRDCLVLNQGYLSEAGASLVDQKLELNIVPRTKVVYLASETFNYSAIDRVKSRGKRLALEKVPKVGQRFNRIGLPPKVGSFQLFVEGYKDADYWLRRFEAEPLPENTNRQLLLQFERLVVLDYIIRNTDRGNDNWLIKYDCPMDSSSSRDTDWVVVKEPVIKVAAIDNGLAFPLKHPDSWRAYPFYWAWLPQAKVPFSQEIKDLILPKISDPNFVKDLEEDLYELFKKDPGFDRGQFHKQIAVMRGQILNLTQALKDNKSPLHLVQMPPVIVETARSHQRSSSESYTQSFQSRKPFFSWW
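In this quantitative HTS, ADP production by PI4K2A was quantified luminescently after 1 h at ambient temperature; 100 microM adenosine served as plate-quality control.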
USP1-UAF1 inh – blocks the human USP1/UAF1 deubiquitinase complex; O94782; recombinant USP1/UAF1, Ub-Rhodamine cleavage fluorescence; Potency, µM (highest dose often 57.1 µM), for the others: at the highest dose activity change, negative = inhibition, usual class: inhibitors; 0.23% of 390,000 active; AID 743255; note: potency is the fitted concentration of half-maximal effect; nearly all actives have a fitted effect of over 60% in size
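In this screen, compounds sit with the deubiquitinase complex (1nM) for 15 min at room temperature before Ub-Rho is added at 150nM final. Fluorescence rise is then followed for 6 reads every 60 seconds.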
GALK inhibitor – inhibitors of human galactokinase. 0.007% of 270,000 active. Potency, µM (top dose mostly 57.5 µM), inactives show at the highest dose activity change, negative = inhibition, usual class: inhibitors. Purified GALK, Kinase-Glo residual ATP luminescence; note: potency is the fitted concentration of half-maximal effect
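GALK at 5 nM final was combined with compound, 35 uM ATP and 100 uM galactose in HEPES pH8.0 with MgCl2 and DTT. The reaction ran one hour at room temperature before luminescent ATP detection.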
Eya2 inh – blocks the phosphatase activity of human Eya2 | recombinant Eya2, OMFP fluorescence dephosphorylation (OMFP is methylfluorescein phosphate) | Potency, µM (top dose mostly 76.9 µM), inactives show top-dose activity, negative = inhibition, most hits filed as inhibitors | 0.006% of 330,000 active | AID 488837; note: potency is the fitted concentration of half-maximal effect
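Eya2 protein (added as 0.2 uM solution) was preincubated with compound for 10 min at ambient temperature in 50 mM HEPES pH 7.5, 50 mM NaCl, 5 uM MgCl2, 0.05% BSA, 1 mM DTT. OMFP (added at 50 uM) then reacted 10 min; fluorescence read at 485/525 nm.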
FBPA coupling cs – inhibits coupling enzyme system, counter-screen for aldolase hits | coupling enzyme system counterscreen, AmpLite Red fluorescence | activity change, negative = inhibition, % at 58.2 µM, hits read low | 0.67% of 290,000 active; in the data active = activity change below about -30%
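Fluorescence at 525 nm excitation and 598 nm emission measured inhibition of the coupled detection system without aldolase. Compounds (at 57.5 uM final) were preincubated 10 min at room temperature with coupling enzyme reagent before a 20 min substrate/AmpLite Red step.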
An asterisk follows results filed as active; ? = inconclusive; . = no result shown; ! = not confirmed by another sample. The list is not random: actives were taken first. Their share in the collection is about 0.71%. Unless noted, calls come from the whole dose curve; as a rule, active = well fitted curve in the direction sought with a large enough effect; inconclusive = small, poorly fitted or top-dose-only effect, or another doubt; inactive = no such curve, though single readings can be large; an effect the other way counts as inactive or inconclusive. Unless noted, % is set by controls: 0 for no effect and ±100 for the full control effect.

SMILES | USP2a block | PI4K2A inh | USP1-UAF1 inh | GALK inhibitor | Eya2 inh | FBPA coupling cs
CN(C)c1oc(-c2ccccc2Cl)nc1C#N | 0% | 0 | -13% | -4% | -8% | 3
Cc1occc1C(=O)N/N=C/c1ccc(N(C)C)cc1 | 3% | -87* | -22% | ? | 6% | -2
Cn1c(NC(=O)c2ccc(C(C)(C)C)cc2)cc(=O)n(C)c1=O | -2% | -7 | 0% | 1% | -6% | 2
Cc1[nH]c(=O)[nH]c(=O)c1/C=N/NC(=O)[C@@H](N)CC(C)C | 0% | -60* | -14% | -2% | 10% | 0
O=C1C=CC(=O)c2c(O)c(Cl)c(Cl)c(O)c21 | . | . | . | . | . | -90*
O=C(O)CN1C(=O)C2C3CC(C2C1=O)C1C(c2ccccc2)c2sc(=O)[nH]c2SC31 (centres undefined) | 5% | -5 | -2% | 1% | -2% | 1
Cc1nnc(N/N=C/c2ccccc2F)n1N | 1% | -26 | -20% | . | -4% | 2
COc1cc(/C=N/Nc2nncn2N)ccc1OCc1c(C)no[n+]1[O-] | -17% | -28 | ? | 1% | -8% | -38*
Cc1cc(C)c2nc(N3CCCN(C(=O)c4ccco4)CC3)c(C#N)cc2c1 | 2% | -6 | -32% | 2% | 23% | -39*
CC1OC(CC(=O)O)CC2=C1C(=O)c1c(O)cccc1C2=O (centres undefined) | . | -59* | 11µM* | . | . | .
CC[C@]12c3[nH]c4cc(CCC(=O)N(C)C)ccc4c3CCN1C(=O)[C@@H](CC(=O)NCCC1=CCCCC1)C[C@@H]2C(=O)N1CCN(C(=O)c2ccco2)CC1 | 3% | 0 | -31% | . | 4% | .
O.O.[Mn].[Mn].[Mn].[OH-].[OH-] | . | . | . | . | . | 1
Cn1c(SCC(=O)Nc2ccc(S(=O)(=O)Nc3nccs3)cc2)nc2sc3c(c2c1=O)CCCC3 | . | 0 | . | . | . | .
COc1ccc(-n2c(N)c(C#N)c3ccc([N+](=O)[O-])cc3c2=O)cc1 | 2% | -1 | -13% | -3% | 0% | -42*
O=C(O)c1cc(N=Nc2ccc(-c3ccc(N=Nc4ccc(O)c(C(=O)O)c4)cc3)cc2)ccc1O | . | . | . | . | . | 13
CC1(OC(=O)CCc2ccccc2)C(=O)C=C2C=C(c3ccc(C#N)cc3)N(CCN3CCOCC3)C=C2C1=O (centres undefined) | -11% | -7 | ? | 5% | 0% | -31*!
CCCN(CCC(=O)Nc1ccccc1F)CC1CC1 | 1% | 7 | 1% | -1% | 1% | 1
CCOC(=O)CC1C(=O)NCCN1c1nc2ccc(C)cn2c(=O)c1/C=C1\SC(=S)N(CC(C)C)C1=O (centres undefined) | 16% | -5 | 13µM* | 3% | 19% | -5
CCN(CC)CCCNc1ccc2ncn3c4ccc(O)cc4c(=O)c1c23 | . | -50* | 28µM* | . | . | .
COc1cccc(F)c1C(=O)NC(=O)Nc1ccc2nc(C)oc2c1 | -2% | -4 | ? | 1% | 5% | -31*
CCc1ccc(C2c3c(-c4ccccc4O)n[nH]c3C(=O)N2Cc2cccnc2)cc1 (centres undefined) | . | 1 | ? | . | . | .
COc1ccc2c(c1)Cc1sc(NC(=O)c3ccccc3)nc1-2 | -1% | ? | ? | -1% | 3% | -36*
COC(=O)c1ccc(-c2noc(CN(C)CCC3CCCCO3)n2)cc1 (centres undefined) | 0% | -9 | -15% | 0% | 2% | -55*
CCOC(=O)c1c(C)sc(-c2c(-c3ccc4c(c3)OCCO4)[nH]c3c2c(=O)[nH]c(=O)n3C)c1O | . | 11 | 25µM* | . | . | .
COc1cccc(Nc2c(Nc3cccc(OC)c3)c(=O)c2=O)c1 | 1% | -3 | -7% | 6% | -5% | 1
SMILES | USP2a block | PI4K2A inh | USP1-UAF1 inh | GALK inhibitor | Eya2 inh | FBPA coupling cs
Clc1ccc2c(c1)Nc1ccccc1S2 | . | 4 | . | . | . | .
CCOC(=O)c1c(C)oc2c1c(C(c1ccncc1)N1CCOCC1)c(O)c1ccccc12 (centres undefined) | 1% | 8 | ? | -5% | -6% | -48*
CCOC(=O)c1cc(-c2ccccc2)nn1-c1ccccn1 | 0% | 9 | -8% | 0% | -9% | -34*
Cc1ccc(Sc2ccccc2CN(C)C)c(N)c1 | . | . | . | . | . | -1
O=C(NC1CCCCN(Cc2ccc(Cl)cc2)C1=O)c1c(F)cccc1F (centres undefined) | . | 8 | . | . | . | .
CCOc1cc(N2CCOCC2)c(OCC)cc1NC(C)C(=O)N1CCC(C)CC1 (centres undefined) | 1% | -7 | -26% | 2% | -4% | -47*
CC1=C(n2nnc([N+](=O)[O-])n2)C(c2cccnc2)C(C#N)=C(N)O1 (centres undefined) | 5% | 8 | -20% | 3% | 9% | -67*
Cc1ccc(NC(=O)CSc2ccccc2)cc1S(=O)(=O)N1CCCCC1 | 3% | 0 | -14% | . | 8% | .
COc1ccc(NC(=S)Nc2ccc3nsnc3c2)cc1 | 4% | ? | 5.6µM* | . | 3% | -41*
Cc1csc2nc(CSc3nc4ccccc4o3)cn12 | 0% | -5 | -6% | -2% | 0% | -51*
Cn1c(COc2ccc(Br)cc2)nnc1SC1CCc2ccccc2C1=O (centres undefined) | 0% | 0 | -10% | -2% | 1% | -57*
CSc1nsc(/C=C/Nc2ccc(F)cc2)c1C#N | 1% | -6 | ? | 11% | 10% | -19
CCOC(=O)c1c(C)oc2c1c(CN1CCN(C(=O)OCC)CC1)c(O)c1ccccc12 | 0% | 7 | -13% | -1% | -4% | -23
CCOC(=O)c1c(N)sc(C(N)=O)c1C | 4% | 6 | 2% | 1% | 20% | 6
O=S(=O)(c1ccc2ccccc2c1)N1CCOCC1 | 1% | -3 | 1% | -1% | 4% | -2
Cc1cc(F)ccc1OC1C=CC(c2ccc3c(c2)OCO3)OC1CO (centres undefined) | . | . | . | . | . | 0
COC(=O)c1cc(-c2cc(Cl)ccc2OC)c(=O)n2c1CCC2 | . | 1 | . | . | . | .
CC(=O)N[C@H]1[C@H]([C@H](O)[C@H](O)CO)OC(C(=O)O)=C[C@@H]1N=C(N)N | . | 3 | . | . | . | .
Cc1ncc(CCl)c2c1OC(C)(C)OC2 | 0% | -1 | -11% | 0% | -3% | -38*
O=C1/C(=N\S(=O)(=O)c2cccs2)C([n+]2ccccc2)=C([O-])c2ccccc21 | 8% | 1 | ? | 3% | 1% | -51*
O=C1C=CC(=O)c2c(O)c(CO)c(CO)c(O)c21 | . | -53* | 14µM* | . | . | .
CCOC(=O)c1ccc(NCn2c(=O)oc3ccccc32)cc1 | 0% | 0 | 25µM* | -2% | -5% | 0
